The record followed here is PubChem BioAssay (NCATS).

Inconclusive results are not listed. Unmarked numbers belong to inactive results. The source made the active and inactive calls. Unless noted, calls come from the whole dose curve; as a rule, active = well fitted curve in the direction sought with a large enough effect; inconclusive = small, poorly fitted or top-dose-only effect, or another doubt; inactive = no such curve, though single readings can be large; an effect the other way counts as inactive or inconclusive.

Assay [1] can be described thus: qHTS for Inhibitors of Plasmodium falciparum (DD2) proliferation (AID 504314).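 Note: parasite DNA measured by SYBR Green fluorescence after red cell lysis.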 The gist of the method:
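Infected RBCs, 0.3% parasitemia, 2.5% Hct; compound 72 h, 37C/5% CO2; lyse + SYBR Green I, RT overnight, dark; read ex485/em535; normalize to DMSO and artemisinin 0.29 uM.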
(In general: qHTS replaces the single test concentration by a dilution series.)

Assay [2] is described as follows: qHTS for Inhibitors of Plasmodium falciparum (CP250) proliferation (AID 504320). The gist of the method: (§1)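 Erythrocytes infected with P. falciparum line (0.3% parasitemia, 2.5% hematocrit final) incubated with compounds 72 h at 37 °C, 5% CO2; SYBR Green lysis buffer added, fluorescence read next day. Normalized to 0.29 uM artemisinin and DMSO.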
Assay [3] deals with Atrial natriuretic peptide receptor 1 (Homo sapiens) (UniProt P16066). As to the kind of experiment: Natriuretic polypeptide receptor (hNpr1) antagonism - Pilot CMLD screen (AID 1347052; calls by dose curve;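 note: cGMP level read as GloSensor luciferase luminescence after agonist stimulation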; note: potency is the fitted concentration of half-maximal effect).
Atrial natriuretic peptide receptor 1 (Homo sapiens), sequence (P16066 whole entry, looked up): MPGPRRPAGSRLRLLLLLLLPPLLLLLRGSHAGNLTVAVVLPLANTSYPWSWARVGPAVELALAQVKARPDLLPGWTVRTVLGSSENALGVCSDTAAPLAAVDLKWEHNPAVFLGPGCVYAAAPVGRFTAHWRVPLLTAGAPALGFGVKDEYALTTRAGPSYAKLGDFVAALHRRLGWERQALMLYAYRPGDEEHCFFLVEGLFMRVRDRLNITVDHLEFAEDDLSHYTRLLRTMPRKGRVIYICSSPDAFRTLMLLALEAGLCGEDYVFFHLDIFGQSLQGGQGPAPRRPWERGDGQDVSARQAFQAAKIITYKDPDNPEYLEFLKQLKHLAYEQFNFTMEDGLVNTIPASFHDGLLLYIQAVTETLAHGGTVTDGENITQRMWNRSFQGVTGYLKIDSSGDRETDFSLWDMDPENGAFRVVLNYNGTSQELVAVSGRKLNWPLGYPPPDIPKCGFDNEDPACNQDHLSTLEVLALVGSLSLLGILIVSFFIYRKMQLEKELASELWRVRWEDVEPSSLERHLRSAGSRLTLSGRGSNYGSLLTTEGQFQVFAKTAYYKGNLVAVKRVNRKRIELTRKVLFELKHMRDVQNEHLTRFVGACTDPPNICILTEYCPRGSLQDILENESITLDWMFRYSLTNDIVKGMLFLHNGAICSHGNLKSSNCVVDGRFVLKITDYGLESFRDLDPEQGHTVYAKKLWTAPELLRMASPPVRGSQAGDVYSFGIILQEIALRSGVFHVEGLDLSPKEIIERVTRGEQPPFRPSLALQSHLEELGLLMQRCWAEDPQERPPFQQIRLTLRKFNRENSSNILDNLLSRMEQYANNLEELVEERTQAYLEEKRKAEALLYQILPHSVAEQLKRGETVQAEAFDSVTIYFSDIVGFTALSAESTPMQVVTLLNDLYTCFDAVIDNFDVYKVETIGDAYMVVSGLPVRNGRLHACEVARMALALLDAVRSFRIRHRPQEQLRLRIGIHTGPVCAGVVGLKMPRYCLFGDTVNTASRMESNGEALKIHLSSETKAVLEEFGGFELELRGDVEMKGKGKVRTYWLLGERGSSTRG
Assay [4] is described as follows: qHTS for Inhibitors of Plasmodium falciparum (HB3) proliferation (AID 504318). Note: nearly all actives have a fitted effect of over 60% in size. The gist of the method:
as §1

A short description of assay [5]: qHTS for Inhibitors of Plasmodium falciparum (GB4) proliferation (AID 504315). Note: nearly all actives have a fitted effect of over 50% in size. Note: potency is the fitted concentration of half-maximal effect. The gist of the method: as §1
The nature of assay [6]: qHTS for Inhibitors of Plasmodium falciparum (7G8) proliferation (AID 504316). Note: nearly all actives have a fitted effect of over 65% in size. Note: potency is the fitted concentration of half-maximal effect. The procedure, abridged:
as §1

Consider `CCN1C(=NCc2ccc(OC)cc2)NC(c2cccc(F)c2)C(C(=O)OC)=C1C` (stereo not drawn), for which the Potency result in assay [1], in assay [2] and in assay [3] was “inactive” each time.

As to `COc1ccc2c(c1)O[C@@H](c1cccc(C(F)(F)F)c1)[C@H](OC(=O)NC1CCCC1)C2=O`, the Potency entry in assay [1], in assay [2] and in assay [3] was “inactive” in each case.

Regarding `CC=CC1=CC2=CC(=O)C(C)(OC(=O)c3c(C)cc(O)cc3O)C(=O)C2=CO1` (stereo not drawn), the Potency result in assay [1], in assay [4], in assay [2] and in assay [3] was “inactive” throughout.

On to `COC(=O)C1=C(C)N(Cc2ccccc2)C(=NCc2ccccc2)NC1c1ccccc1` (stereo not drawn), for which the Potency entry in assay [1], in assay [4], in assay [2] and in assay [3] was “inactive” throughout.

For `Cc1cc(C)c(-c2cc([C@H](C)ON=C[C@@H](C)[C@H](OCc3ccccc3)C(C)C)on2)c(C)c1`, the Potency entry in assay [1], in assay [4], in assay [2] and in assay [3] was “inactive” each time.

On to `COC(=O)C1=C(C(=O)OC)[C@@H]2N(C)c3ccccc3[C@@]23C[C@@H](C(=O)OC)N(C(=O)Nc2cccc(C#N)c2)C3=N1`, for which the Potency entry in assay [1], in assay [4] and in assay [3] was “inactive” throughout.

With `CCCCCCCc1cc2ccccc2c2c(C(=O)OC)c(C)c(C(=O)OC)n12`, the Potency entry in assay [1], in assay [4] and in assay [2] was “inactive” each time. The Potency in assay [3] is 944 nM (active).

`C[C@@H]1CC[C@H]2C(=O)N(Cc3ccccc3)C[C@H](O)CN2[C@@H]1c1ccc(Br)cc1`: the Potency in assay [5] is 1690 nM (active); in assay [3] it was 2990 nM (active).

Regarding `C[C@@H]1C=CCCO[C@]12C(=O)N(Cc1ccccc1C(F)(F)F)c1cccc(Br)c12`, the Potency entry in assay [1], in assay [2] and in assay [3] was “inactive” each time.

As to `COC(=O)[C@@H]1CC[C@H](C)[C@@H](c2ccc(C)cc2)N1C(=O)c1ccc(C=NOC[C@@H](O)COCc2ccco2)cc1`, the Potency entry in assay [5] and in assay [3] was “inactive” throughout.

Consider `CC(Nc1oc(-c2ccccc2)nc1-c1ccccc1)c1ccccc1` (stereo not drawn), for which the Potency entry in assay [1], in assay [2] and in assay [3] was “inactive” throughout.

For `Cc1cc2c(nc1C)CCCCN2C[C@H](C)ON=C1[C@H]2CCn3c(=O)n(-c4ccccc4)c(=O)n3[C@@H]2[C@H](O)[C@@H]2O[C@H]12`, the Potency entry in assay [5] and in assay [3] was “inactive” each time.

`COC(=O)N[C@@H](c1ccccc1)C(C(=O)OC)C(=O)OC`: the Potency result in assay [1], in assay [2] and in assay [3] was “inactive” in each case.

Turning to `COC(=O)CC1=CO[C@@H](O)[C@@H]2C(CO)=CC[C@@H]12`, the Potency result in assay [1], in assay [2] and in assay [3] was “inactive” each time.

As to `CCC=C1C(=O)[C@]2(C(=O)c3ccccc3)C[C@H]3CCC(CCC)(C2=O)[C@@]13OC`, the Potency result in assay [1], in assay [2] and in assay [3] was “inactive” in each case.

In the case of `COC(=O)C1=C(C)N(Cc2ccccc2)C(=NCC2CC2)NC1c1ccccc1` (stereo not drawn), the Potency in assay [5] is 1690 nM (active). For the same compound, in assay [3], the Potency entry is “inactive”.

Regarding `COc1ccc(OC[C@H]2CN3[C@H](c4ccc(Br)cc4)[C@H](C)CC[C@H]3C(=O)O2)cc1`, the Potency entry in assay [1], in assay [2] and in assay [3] was “inactive” in each case.

As to `C=CCNC(=O)N1CCc2nc(-c3ccc(OC)cc3C)c3c(c2C1)CO[C@@H](c1ccccc1)C3`, the Potency entry in assay [5] and in assay [3] was “inactive” each time. For the same compound, the Potency in assay [6] was 1510 nM (active).

Take `CC(C)=CCCC(C)=CCN1C(=O)[C@]2(OCCC=C[C@H]2C)c2ccccc21`: the Potency entry in assay [1], in assay [2] and in assay [3] was “inactive” throughout.

For `COc1ccc2c3c(c(=O)oc2c1)[C@H]1O[C@](c2ccsc2)(Cc2ccccc21)O3`, the Potency in assay [5] is 1690 nM (active). In assay [3], the Potency result is “inactive”.

For `C=C(CO[C@@H]1C=C[C@@H](c2ccccc2)O[C@@H]1COC)c1ccccc1`, the Potency in assay [5] was 1510 nM (active). In addition, in assay [3], the Potency result was “inactive”.

Turning to `COc1cc(C(CC2=C(c3ccccc3)Cc3ccccc32)NC(=O)C(F)(F)F)cc(OC)c1OC` (stereo not drawn), the Potency entry in assay [1], in assay [2] and in assay [3] was “inactive” in each case.

As for `CCCCCCCC1=Cc2ccccc2C(C(C(=O)OC)C(=O)OC)N1C(=O)OC` (stereo not drawn), the Potency result in assay [1], in assay [2] and in assay [3] was “inactive” each time.

With `Cc1ccccc1Nc1oc(-c2ccccc2)nc1-c1ccccc1`, the Potency in assay [5] is 1900 nM (active); in assay [6], 1690 nM (active). Moreover, the Potency result in assay [3] is “inactive”.

For `COc1ccc2c(c1)[C@@H](NC(=O)C(F)(F)F)C1CCCCC21c1ccccc1` (stereo partly drawn), the Potency entry in assay [1], in assay [2] and in assay [3] was “inactive” throughout.

As to `COC(=O)[C@H]1O[C@@H](c2cc(OC)c(C)c(OC)c2OCc2ccccc2)[C@H](C)[C@@H]2O[C@]12C`, the Potency in assay [5] was 2130 nM (active). In addition, in assay [3], the Potency result was “inactive”.

With `COC(=O)[C@@H]1CC[C@H](C)[C@@H](c2ccc(C)cc2)N1C(=O)c1ccc(C=NO[C@@H](C)c2cn([C@H](CO)Cc3ccccc3)nn2)cc1`, the Potency result in assay [5] and in assay [3] was “inactive” each time.

On to `COCOc1ccc(Br)cc1C(=O)[C@@H]1O[C@@H]1c1cccc(OC)c1`, for which the Potency result in assay [5] and in assay [3] was “inactive” each time.

`COC(=O)N[C@H](C(C(=O)OC)=C(C)NCc1ccccc1)c1ccccc1`: the Potency result in assay [1], in assay [2] and in assay [3] was “inactive” throughout.

Turning to `COCOc1c2c(c(OCOC)c3c(OCOC)cccc13)C(=NNS(=O)(=O)c1ccc(C)cc1)C1=C2CCCC1`, the Potency result in assay [1], in assay [2] and in assay [3] was “inactive” throughout.

Consider `CC(=CC[Si](C)(C)C)CCC=O`, for which the Potency result in assay [1], in assay [2] and in assay [3] was “inactive” in each case.

Turning to `CC1(OC(=O)C2CCCC2)C(=O)C=C2C=C(c3ccsc3)N(Cc3ccccc3)C=C2C1=O` (stereo not drawn), the Potency result in assay [5], in assay [6] and in assay [3] was “inactive” throughout.

As for `COC(=O)N[C@@H](C=Cc1ccccc1)C(C(=O)OC)=C(C)NCc1ccccc1`, the Potency in assay [5] was 1690 nM (active). The Potency entry in assay [3] is “inactive”.

Consider `C=C(C)C1CC23C(=O)[C@]4(C(=O)c5ccccc5)C[C@@]5(C)CCC(CC2C1(C)C)(C4=O)[C@@]35OC` (stereo partly drawn), for which the Potency result in assay [1], in assay [2] and in assay [3] was “inactive” each time.

Regarding `C=CC[C@@H]1C=C[C@@H](Oc2ccc(OC)cc2)[C@H](CO)O1`, in assay [5], the Potency was 1510 nM (active). In addition, in assay [3], the Potency entry was “inactive”.

With `CC12C=C(C=Cc3ccc(C(F)(F)F)cc3)C(C)(C1)C(c1ccc(C(F)(F)F)cc1)CC2=O` (stereo not drawn), the Potency result in assay [1], in assay [2] and in assay [3] was “inactive” throughout.

`C=CCCCC=C(C)[C@H](OCc1ccc(OC)cc1)[C@H](CCC=C(C)C(N)=O)OC`: the Potency entry in assay [1], in assay [2] and in assay [3] was “inactive” each time.

For the compound `COC(=O)C1=C(C(=O)OC)[C@@H]2N(C)c3ccc(OC)cc3[C@@]23C[C@@H](C(=O)OC)N(C(=O)NC(C)(C)C)C3=N1`, the Potency in assay [5] was 1900 nM (active). The Potency result in assay [3] was “inactive”.

With `C=C(C(C)=O)C(O)c1ccco1` (stereo not drawn), the Potency entry in assay [1], in assay [2] and in assay [3] was “inactive” in each case.

In the case of `COC(=O)N[C@@H](C=Cc1ccccc1)C[N+](=O)[O-]`, the Potency entry in assay [1], in assay [2] and in assay [3] was “inactive” each time.

As for `COc1ccc(O[C@H]2C=C[C@@H](c3ccccc3)O[C@H]2COC(=O)NCc2cccc3ccccc23)cc1`, the Potency entry in assay [1], in assay [2] and in assay [3] was “inactive” each time.

On to `CC(C)=CCCC(C)=CCN1C(=O)[C@@]2(C[C@@H](C)C[C@@H](C)O2)c2ccccc21`, for which the Potency entry in assay [1], in assay [2] and in assay [3] was “inactive” in each case.
